Measurements reported in paper PMC7862700, “An all-to-all approach to the identification of sequence-specific readers for epigenetic DNA modifications on cytosine”.

Key:
Test in all cases: DAPPL (digital affinity profiling via proximity ligation, sequencing); 10 mM Tris-HCl pH 7.5, 50 mM NaCl, 1 mM DTT, 4% glycerol, room temperature, 30 min; GST-TFs on glutathione beads, 16-mer random dsDNA library, 0.1% formaldehyde crosslink after washing; high values mean tight binding
[1] = target: T1, FLI1 (Homo sapiens, UniProt Q01543 1-452); conditions: protein: recombinant; tags: N-terminal GST; dsDNA, one strand shown
T1 sequence: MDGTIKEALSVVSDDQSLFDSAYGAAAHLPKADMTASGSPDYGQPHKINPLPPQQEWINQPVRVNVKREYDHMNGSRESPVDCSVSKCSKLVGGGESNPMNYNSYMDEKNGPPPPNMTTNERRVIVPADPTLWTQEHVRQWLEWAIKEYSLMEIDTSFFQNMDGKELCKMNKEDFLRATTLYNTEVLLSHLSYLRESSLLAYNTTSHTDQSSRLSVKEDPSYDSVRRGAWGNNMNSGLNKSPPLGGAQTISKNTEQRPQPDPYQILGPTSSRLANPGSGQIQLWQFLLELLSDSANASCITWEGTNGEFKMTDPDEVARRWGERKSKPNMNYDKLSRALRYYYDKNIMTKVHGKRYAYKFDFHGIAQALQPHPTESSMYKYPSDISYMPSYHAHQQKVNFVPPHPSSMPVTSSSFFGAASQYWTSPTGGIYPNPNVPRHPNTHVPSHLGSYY
Method in brief: (§1)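 Human transcription factors carrying a GST fusion were produced in yeast, bound to glutathione beads, tagged with DNA barcodes and pooled together with a tag-only sample. Each pool was held with 200 nmole of a random double-stranded 16-mer DNA library in Tris/NaCl/DTT/glycerol buffer for 30 min at room temperature, then washed, crosslinked in 0.1% formaldehyde, proximity-ligated with BsaI/T4 ligase (1 h, 37 °C), PCR-amplified and sequenced on an Illumina NextSeq500. Binding signal is the read frequency of each hexamer for a given factor divided by its frequency in the tag-only sample.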

[2] = target: T2, ELK1 (Homo sapiens, UniProt P19419 1-428); conditions: protein: recombinant; tags: N-terminal GST; dsDNA, one strand shown
T2 sequence: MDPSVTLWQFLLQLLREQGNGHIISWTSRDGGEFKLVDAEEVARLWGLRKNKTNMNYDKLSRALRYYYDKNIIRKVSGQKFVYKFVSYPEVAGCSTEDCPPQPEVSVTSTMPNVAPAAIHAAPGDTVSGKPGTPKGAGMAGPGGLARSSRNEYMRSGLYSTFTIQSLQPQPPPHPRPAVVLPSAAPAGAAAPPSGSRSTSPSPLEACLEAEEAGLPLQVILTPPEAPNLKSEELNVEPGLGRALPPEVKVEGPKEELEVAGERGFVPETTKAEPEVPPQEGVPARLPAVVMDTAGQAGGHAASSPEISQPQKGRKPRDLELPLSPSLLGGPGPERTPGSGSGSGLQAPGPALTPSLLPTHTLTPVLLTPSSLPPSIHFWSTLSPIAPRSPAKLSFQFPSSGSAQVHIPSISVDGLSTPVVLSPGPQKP
Method in brief: as §1

[3] = target: T3, GABPA (Homo sapiens, UniProt Q06546 1-454); conditions: protein: recombinant; tags: N-terminal GST; dsDNA, one strand shown
T3 sequence: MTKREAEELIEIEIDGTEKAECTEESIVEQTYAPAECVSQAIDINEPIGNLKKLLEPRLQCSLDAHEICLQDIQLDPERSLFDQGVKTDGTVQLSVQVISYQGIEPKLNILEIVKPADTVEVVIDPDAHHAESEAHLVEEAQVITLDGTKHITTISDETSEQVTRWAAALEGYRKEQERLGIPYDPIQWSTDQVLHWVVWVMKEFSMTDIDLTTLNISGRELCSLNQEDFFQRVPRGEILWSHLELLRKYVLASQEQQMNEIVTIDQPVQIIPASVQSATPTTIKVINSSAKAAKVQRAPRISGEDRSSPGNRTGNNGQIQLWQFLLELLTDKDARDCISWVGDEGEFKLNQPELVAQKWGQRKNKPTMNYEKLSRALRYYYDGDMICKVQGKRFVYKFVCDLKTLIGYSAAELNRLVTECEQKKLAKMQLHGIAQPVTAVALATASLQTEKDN
Method in brief: as §1

[4] = target: T4, ERG (Homo sapiens, UniProt P11308 1-479); conditions: protein: recombinant; tags: N-terminal GST; dsDNA, one strand shown
T4 sequence: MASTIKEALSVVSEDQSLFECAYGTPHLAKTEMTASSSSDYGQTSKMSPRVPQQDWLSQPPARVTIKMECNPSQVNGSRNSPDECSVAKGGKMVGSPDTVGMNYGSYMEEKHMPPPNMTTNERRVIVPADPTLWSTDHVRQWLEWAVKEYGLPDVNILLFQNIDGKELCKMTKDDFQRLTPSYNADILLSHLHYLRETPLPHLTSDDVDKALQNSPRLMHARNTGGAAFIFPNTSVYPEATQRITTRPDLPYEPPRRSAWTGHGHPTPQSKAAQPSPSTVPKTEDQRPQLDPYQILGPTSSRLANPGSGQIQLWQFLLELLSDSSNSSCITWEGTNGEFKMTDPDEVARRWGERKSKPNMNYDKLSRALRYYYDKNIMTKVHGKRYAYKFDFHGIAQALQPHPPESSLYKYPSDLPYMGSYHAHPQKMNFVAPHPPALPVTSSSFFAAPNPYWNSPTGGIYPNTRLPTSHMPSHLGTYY
Method in brief: as §1

[5] = target: ELF1 (Homo sapiens, UniProt P32519 1-619); conditions: protein: recombinant; tags: N-terminal GST; dsDNA, one strand shown
Method in brief: as §1

[6] = target: T5, EHF (Homo sapiens, UniProt Q9NZC4 1-300); conditions: protein: recombinant; tags: N-terminal GST; dsDNA, one strand shown
T5 sequence: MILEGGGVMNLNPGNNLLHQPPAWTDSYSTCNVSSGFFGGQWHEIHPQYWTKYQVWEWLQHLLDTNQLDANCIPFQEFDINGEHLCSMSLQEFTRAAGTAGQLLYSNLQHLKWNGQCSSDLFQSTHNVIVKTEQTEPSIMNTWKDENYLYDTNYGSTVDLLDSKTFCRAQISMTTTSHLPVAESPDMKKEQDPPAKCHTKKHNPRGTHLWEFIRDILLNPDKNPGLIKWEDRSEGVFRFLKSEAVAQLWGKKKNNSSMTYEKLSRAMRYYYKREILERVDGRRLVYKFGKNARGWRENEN
Method in brief: as §1

[7] = target: SPI1 (Homo sapiens, UniProt P17947 1-270); conditions: protein: recombinant; tags: N-terminal GST; dsDNA, one strand shown
Method in brief: as §1

[8] = target: SPIB (Homo sapiens, UniProt Q01892 1-262); conditions: protein: recombinant; tags: N-terminal GST; dsDNA, one strand shown
Method in brief: as §1

[9] = target: T6, ELK3 (Homo sapiens, UniProt P41970 1-407); conditions: protein: recombinant; tags: N-terminal GST; dsDNA, one strand shown
T6 sequence: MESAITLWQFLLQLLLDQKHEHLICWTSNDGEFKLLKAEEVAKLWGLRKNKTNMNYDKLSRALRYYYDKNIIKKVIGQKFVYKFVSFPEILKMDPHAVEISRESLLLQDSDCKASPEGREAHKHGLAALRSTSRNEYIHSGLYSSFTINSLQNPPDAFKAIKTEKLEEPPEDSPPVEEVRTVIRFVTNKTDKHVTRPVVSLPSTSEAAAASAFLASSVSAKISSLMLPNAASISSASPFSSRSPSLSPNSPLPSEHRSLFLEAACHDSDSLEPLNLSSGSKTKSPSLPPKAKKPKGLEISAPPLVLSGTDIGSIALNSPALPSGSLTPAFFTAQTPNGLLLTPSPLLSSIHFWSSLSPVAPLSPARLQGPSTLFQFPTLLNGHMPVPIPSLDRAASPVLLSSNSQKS
Method in brief: as §1

[10] = target: T7, FEV (Homo sapiens, UniProt Q99581 1-238); conditions: protein: recombinant; tags: N-terminal GST; dsDNA, one strand shown
T7 sequence: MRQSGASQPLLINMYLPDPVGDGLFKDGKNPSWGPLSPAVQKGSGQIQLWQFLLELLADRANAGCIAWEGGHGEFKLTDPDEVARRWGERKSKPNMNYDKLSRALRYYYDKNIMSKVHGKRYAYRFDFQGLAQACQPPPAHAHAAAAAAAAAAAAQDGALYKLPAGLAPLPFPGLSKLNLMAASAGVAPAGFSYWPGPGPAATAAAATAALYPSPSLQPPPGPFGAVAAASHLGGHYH
Method in brief: as §1

[11] = target: ETV5 (Homo sapiens, UniProt P41161 1-510); conditions: protein: recombinant; tags: N-terminal GST; dsDNA, one strand shown
Method in brief: as §1

[12] = target: HSF1 (Homo sapiens, UniProt Q00613 1-529); conditions: protein: recombinant; tags: N-terminal GST; chain copies: 3; dsDNA, one strand shown
Method in brief: as §1

[13] = target: T8, SPIC (Homo sapiens, UniProt Q8N5J4 1-248); conditions: protein: recombinant; tags: N-terminal GST; dsDNA, one strand shown
T8 sequence: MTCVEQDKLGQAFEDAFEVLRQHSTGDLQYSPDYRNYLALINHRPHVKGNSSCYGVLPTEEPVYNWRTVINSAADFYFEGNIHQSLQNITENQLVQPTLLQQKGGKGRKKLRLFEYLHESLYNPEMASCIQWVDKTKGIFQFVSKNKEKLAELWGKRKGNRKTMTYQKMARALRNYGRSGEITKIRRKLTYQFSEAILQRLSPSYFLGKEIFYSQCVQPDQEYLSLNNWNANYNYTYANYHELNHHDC
Method in brief: as §1

[14] = target: ELF4 (Homo sapiens, UniProt Q99607 1-663); conditions: protein: recombinant; tags: N-terminal GST; dsDNA, one strand shown
Method in brief: as §1

[15] = target: T9, ELK4 (Homo sapiens, UniProt P28324-2 1-405); conditions: protein: recombinant; tags: N-terminal GST; dsDNA, one strand shown
T9 sequence: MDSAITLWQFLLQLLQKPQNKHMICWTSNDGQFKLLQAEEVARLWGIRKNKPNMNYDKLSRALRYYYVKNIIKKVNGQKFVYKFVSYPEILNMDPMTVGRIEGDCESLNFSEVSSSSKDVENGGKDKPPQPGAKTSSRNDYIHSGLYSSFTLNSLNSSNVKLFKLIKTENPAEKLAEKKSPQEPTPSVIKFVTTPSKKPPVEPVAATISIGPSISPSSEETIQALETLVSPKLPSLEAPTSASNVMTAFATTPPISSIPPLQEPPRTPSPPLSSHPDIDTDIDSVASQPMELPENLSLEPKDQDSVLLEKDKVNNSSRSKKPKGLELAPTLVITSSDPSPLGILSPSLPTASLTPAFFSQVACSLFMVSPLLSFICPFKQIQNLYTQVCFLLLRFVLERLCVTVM
Method in brief: as §1

[16] = target: T10, ETV2 (Homo sapiens, UniProt O00321 1-342); conditions: protein: recombinant; tags: N-terminal GST; dsDNA, one strand shown
T10 sequence: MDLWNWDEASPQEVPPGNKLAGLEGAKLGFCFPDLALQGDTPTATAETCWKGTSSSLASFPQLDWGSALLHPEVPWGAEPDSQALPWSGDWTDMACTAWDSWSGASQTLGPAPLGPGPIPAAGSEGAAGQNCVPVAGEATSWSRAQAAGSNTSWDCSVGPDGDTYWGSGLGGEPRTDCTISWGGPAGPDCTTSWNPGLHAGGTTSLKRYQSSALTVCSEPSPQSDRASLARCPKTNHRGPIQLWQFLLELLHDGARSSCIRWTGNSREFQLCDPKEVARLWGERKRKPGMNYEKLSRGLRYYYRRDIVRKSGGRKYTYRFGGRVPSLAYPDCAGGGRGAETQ
Method in brief: as §1

[17] = target: T11, ELF3 (Homo sapiens, UniProt P78545 1-371); conditions: protein: recombinant; tags: N-terminal GST; dsDNA, one strand shown
T11 sequence: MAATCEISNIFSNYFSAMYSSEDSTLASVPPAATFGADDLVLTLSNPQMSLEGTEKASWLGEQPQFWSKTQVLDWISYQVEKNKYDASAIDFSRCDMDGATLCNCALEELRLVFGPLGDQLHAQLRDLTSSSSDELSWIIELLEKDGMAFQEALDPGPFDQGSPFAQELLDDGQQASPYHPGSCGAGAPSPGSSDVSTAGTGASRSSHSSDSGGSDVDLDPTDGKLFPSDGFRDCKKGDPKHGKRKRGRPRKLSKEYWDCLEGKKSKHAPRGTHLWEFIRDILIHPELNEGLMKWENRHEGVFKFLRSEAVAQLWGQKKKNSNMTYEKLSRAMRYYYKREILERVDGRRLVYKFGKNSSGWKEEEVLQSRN
Method in brief: as §1

[18] = target: CRX (Homo sapiens, UniProt O43186 1-299); conditions: protein: recombinant; tags: N-terminal GST; dsDNA, one strand shown
Method in brief: as §1

[19] = target: ETV1 (Homo sapiens, UniProt P50549 1-477); conditions: protein: recombinant; tags: N-terminal GST; dsDNA, one strand shown
Method in brief: as §1

ELF1, sequence (P32519 whole entry): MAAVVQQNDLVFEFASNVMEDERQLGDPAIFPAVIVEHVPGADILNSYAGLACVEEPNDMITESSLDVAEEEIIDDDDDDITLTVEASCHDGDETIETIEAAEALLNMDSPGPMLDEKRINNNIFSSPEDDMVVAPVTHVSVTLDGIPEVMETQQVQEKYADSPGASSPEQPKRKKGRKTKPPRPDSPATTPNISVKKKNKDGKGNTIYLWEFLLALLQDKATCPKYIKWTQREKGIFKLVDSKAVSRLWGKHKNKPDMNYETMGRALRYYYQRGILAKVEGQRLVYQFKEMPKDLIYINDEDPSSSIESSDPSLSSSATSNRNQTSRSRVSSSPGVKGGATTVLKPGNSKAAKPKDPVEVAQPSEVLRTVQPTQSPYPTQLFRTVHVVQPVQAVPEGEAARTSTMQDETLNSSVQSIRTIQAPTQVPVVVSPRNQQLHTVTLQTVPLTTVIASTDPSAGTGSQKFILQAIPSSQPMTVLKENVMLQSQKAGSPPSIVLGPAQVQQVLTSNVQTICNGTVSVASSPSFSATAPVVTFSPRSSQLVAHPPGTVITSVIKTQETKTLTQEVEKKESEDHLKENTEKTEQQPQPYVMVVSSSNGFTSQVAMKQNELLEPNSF
CRX, sequence (O43186 whole entry): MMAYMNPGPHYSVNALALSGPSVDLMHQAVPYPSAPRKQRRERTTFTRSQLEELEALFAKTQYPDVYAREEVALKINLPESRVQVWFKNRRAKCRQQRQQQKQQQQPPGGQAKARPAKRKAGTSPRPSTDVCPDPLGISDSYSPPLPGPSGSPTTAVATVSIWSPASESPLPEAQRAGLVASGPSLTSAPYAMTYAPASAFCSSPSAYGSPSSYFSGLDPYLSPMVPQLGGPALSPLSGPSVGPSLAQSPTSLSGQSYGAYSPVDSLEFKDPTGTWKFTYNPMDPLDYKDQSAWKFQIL
ETV1, sequence (P50549 whole entry): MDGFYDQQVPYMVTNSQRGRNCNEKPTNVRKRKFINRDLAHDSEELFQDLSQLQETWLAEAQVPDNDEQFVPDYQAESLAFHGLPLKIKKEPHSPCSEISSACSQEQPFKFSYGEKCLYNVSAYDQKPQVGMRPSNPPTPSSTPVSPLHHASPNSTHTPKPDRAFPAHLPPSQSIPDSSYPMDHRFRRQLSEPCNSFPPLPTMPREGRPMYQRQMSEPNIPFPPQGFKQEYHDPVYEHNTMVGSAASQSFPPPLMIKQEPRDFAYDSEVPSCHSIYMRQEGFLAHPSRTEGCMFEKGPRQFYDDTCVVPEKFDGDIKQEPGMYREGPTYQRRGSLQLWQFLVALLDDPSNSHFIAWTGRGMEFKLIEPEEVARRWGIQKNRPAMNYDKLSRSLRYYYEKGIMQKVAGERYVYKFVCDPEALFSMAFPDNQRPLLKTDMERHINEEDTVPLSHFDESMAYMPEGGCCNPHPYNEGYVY
ELF4, sequence (Q99607 whole entry): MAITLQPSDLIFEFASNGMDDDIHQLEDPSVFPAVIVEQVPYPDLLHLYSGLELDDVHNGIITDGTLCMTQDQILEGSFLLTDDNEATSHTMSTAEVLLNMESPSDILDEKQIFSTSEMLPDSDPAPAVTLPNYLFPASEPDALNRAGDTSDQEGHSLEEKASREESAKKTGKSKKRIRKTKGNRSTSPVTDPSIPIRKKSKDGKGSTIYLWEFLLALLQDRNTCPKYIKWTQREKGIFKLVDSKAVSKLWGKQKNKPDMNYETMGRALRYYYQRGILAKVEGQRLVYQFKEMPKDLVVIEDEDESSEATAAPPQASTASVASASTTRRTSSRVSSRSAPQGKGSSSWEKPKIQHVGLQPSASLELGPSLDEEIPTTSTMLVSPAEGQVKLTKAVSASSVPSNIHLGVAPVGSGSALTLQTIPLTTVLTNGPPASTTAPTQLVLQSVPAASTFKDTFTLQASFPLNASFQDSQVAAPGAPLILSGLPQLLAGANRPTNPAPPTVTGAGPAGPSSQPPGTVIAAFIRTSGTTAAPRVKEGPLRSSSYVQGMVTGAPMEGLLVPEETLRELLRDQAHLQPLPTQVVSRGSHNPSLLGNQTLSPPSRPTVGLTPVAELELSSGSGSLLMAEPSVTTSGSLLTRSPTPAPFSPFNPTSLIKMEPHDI
SPIB, sequence (Q01892 whole entry): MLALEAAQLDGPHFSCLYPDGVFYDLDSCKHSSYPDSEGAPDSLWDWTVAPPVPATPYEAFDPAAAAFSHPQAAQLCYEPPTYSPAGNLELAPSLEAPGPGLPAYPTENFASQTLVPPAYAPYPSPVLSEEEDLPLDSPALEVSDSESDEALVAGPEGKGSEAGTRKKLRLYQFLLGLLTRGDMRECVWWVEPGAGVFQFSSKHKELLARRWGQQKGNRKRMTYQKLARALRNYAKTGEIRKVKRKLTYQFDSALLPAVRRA
HSF1, sequence (Q00613 whole entry): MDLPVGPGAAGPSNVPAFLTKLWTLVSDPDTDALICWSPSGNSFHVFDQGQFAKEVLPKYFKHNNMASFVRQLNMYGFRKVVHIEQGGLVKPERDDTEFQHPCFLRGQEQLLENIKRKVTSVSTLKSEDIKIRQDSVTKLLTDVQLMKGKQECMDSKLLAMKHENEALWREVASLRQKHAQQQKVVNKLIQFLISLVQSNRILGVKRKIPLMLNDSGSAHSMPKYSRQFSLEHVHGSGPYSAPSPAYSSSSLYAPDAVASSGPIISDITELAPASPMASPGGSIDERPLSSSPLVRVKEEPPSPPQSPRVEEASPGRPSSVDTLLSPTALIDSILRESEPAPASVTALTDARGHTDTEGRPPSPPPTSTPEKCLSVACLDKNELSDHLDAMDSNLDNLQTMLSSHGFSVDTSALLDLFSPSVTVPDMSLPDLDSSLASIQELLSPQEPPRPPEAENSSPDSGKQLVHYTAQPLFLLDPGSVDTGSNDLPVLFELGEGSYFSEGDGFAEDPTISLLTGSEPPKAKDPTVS
ETV5, sequence (P41161 whole entry): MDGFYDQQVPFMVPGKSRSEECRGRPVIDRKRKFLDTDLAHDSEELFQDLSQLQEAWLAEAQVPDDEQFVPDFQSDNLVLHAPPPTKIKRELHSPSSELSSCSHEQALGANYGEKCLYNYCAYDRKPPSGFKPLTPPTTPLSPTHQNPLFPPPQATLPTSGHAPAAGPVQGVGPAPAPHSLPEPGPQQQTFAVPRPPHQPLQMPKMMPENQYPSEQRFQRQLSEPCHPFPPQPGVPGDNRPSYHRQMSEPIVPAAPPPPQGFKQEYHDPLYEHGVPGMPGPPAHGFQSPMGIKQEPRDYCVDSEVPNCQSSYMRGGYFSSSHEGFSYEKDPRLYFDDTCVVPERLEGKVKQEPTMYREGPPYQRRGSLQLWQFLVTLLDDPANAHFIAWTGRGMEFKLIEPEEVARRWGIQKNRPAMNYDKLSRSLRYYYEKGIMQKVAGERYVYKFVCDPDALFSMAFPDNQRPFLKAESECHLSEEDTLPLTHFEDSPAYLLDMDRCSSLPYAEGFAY

CGGCTC
binding signal [1]: 1.27 fold enrichment (6-mer frequency, TF over GST control) | binding signal [2]: 1.29 fold enrichment (6-mer frequency, TF over GST control) | binding signal [3]: 1.2 fold enrichment (6-mer frequency, TF over GST control) | binding signal [4]: 1.33 fold enrichment (6-mer frequency, TF over GST control) | binding signal [5]: 1.27 fold enrichment (6-mer frequency, TF over GST control) | binding signal [6]: 1.31 fold enrichment (6-mer frequency, TF over GST control) | binding signal [7]: 1.33 fold enrichment (6-mer frequency, TF over GST control) | binding signal [8]: 1.33 fold enrichment (6-mer frequency, TF over GST control) | binding signal [9]: 1.31 fold enrichment (6-mer frequency, TF over GST control) | binding signal [10]: 1.33 fold enrichment (6-mer frequency, TF over GST control) | binding signal [11]: 1.28 fold enrichment (6-mer frequency, TF over GST control) | binding signal [12]: 1.21 fold enrichment (6-mer frequency, TF over GST control) | binding signal [13]: 1.23 fold enrichment (6-mer frequency, TF over GST control) | binding signal [14]: 1.35 fold enrichment (6-mer frequency, TF over GST control) | binding signal [15]: 1.22 fold enrichment (6-mer frequency, TF over GST control) | binding signal [16]: 1.42 fold enrichment (6-mer frequency, TF over GST control) | binding signal [17]: 1.48 fold enrichment (6-mer frequency, TF over GST control) | binding signal [18]: 1.26 fold enrichment (6-mer frequency, TF over GST control) | binding signal [19]: 1.29 fold enrichment (6-mer frequency, TF over GST control)
